Source: PubChem BioAssay
The list is not random: actives were taken first. Their share in the collection is about 27%.
CYP2C19 activ: cytochrome P450 2C19 (human) activation; activation factor at 5 µM; P33261; recombinant CYP2C19, luciferin-H EGE luminescence; active compounds read high; 0 = fully inhibited enzyme, 1 = untreated enzyme; 96,000 tested, under 10 active;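 active = activation factor of at least 2 at 5 µM in the primary screen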;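 also: 0 = wells with 2.5 mM tranylcypromine and 1 = vehicle-only wells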
Target sequence (P33261 whole entry, looked up): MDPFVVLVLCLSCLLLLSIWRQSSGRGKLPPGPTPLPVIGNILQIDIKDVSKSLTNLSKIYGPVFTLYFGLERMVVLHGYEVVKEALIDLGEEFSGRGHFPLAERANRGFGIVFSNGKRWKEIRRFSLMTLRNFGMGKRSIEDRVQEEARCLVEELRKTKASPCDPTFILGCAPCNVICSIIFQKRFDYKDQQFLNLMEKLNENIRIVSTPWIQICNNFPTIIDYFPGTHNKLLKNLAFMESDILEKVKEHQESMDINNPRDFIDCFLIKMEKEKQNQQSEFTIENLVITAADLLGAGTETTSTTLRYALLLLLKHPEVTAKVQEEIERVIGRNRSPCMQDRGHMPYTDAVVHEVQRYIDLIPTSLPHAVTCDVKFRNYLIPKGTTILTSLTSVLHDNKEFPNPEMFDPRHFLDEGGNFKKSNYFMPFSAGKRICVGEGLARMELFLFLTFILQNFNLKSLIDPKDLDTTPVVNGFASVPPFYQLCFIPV
sEH activator: soluble epoxide hydrolase (human) activation | P34913 | purified human sEH enzymatic activity, activator screen | activation, % at 2 µM | 91,000 compounds, 0.04% hits; in the data active = activation above about 37%
CYP2C9 act: increases human cytochrome P450 2C9 activity; recombinant CYP2C9, luciferin-H conversion, luminescence; active compounds read high; factor 1 = untreated enzyme, 0 = blocked; 96,000 compounds, 1.4% hits; activation factor at 5 µM; P11712;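 active = activation factor of 2 or more for CYP2C9 at a 5 µM dose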;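 also: 0 = sulfaphenazole-blocked wells and 1 = vehicle-only wells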
CYP2C19 inh: human CYP2C19 inhibition; P33261; CYP2C19 Supersomes, luciferin-H EGE luminescence, 30 min; inhibition, % at 5 µM; 96,000 compounds, 21% hits; AID 778;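 active = CYP2C19 inhibition above a set limit at 5 µM in the primary screen, cut at about 50% in these data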;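 also: plate controls were negative control wells for no effect and 2.5 mM tranylcypromine positive control for full effect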
CYP2C9 inhib: blocks human cytochrome P450 2C9; 96,000 compounds, 20% hits; P11712; CYP2C9 Supersomes, luciferin-H conversion, luminescence; inhibition, % at 5 µM; AID 777;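 active = blocking of liver enzyme CYP2C9 beyond about 50% at 5 µM, limit read from the data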
sEH inh: soluble epoxide hydrolase (human) inhibition | recombinant human sEH enzymatic activity assay | inhibition, % at 2 µM | 91,000 compounds, 0.34% hits | AID 707; in the data active = inhibition above about 80%
Numbers without * were called inactive; nt = no result given.

SMILES	CYP2C19 activ	sEH activator	CYP2C9 act	CYP2C19 inh	CYP2C9 inhib	sEH inh
Cc1ccccc1N1CCN(Cc2c(C#N)c3ccccc3n2C)CC1	0.3	8	1	67*	-4	-7
COc1ccc(OC)c(-c2cc(C(=O)Nc3cc(C)n(Cc4ccc(Cl)cc4)n3)no2)c1	0.9	7	1.4	12	-42	-6
O=C(CC1CCCC1)OCn1nnc2ccccc2c1=O	0.8	nt	0.8	23	17	nt
COC(=O)c1ccc(CSc2n[nH]c(=S)s2)o1	0.8	-9	0.4	20	58*	10
Cc1ccnc(NC(=O)C2CCCN(S(=O)(=O)c3cnc[nH]3)C2)c1 (stereo unspecified)	0.6	2	0.4	44	58*	-2
Cn1c(=O)c(NCCc2ccccc2)c2c3c(cccc31)C(=O)c1ccccc1-2	0.2	-1	0	78*	98*	4
Cc1ccc(CC(=O)N2CCOCC2)cc1	0.7	8	1.1	30	-6	-7
O=C1CCCN1Cc1ncnn1-c1ccccc1	nt	7	nt	nt	nt	-9
Cn1c(C(=O)OCC(=O)NCC2CCCO2)cc2sccc21 (stereo unspecified)	nt	-2	nt	nt	nt	4
CS(=O)(=O)N1CCN(c2ccccc2NC(=O)c2cccc3ccccc23)CC1	nt	12	nt	nt	nt	-12
COc1cccc(NC(=O)CNC(=O)c2cccs2)c1	0.5	0	0.7	47	28	4
Cc1cc2nc(-c3ccc(SCC(=O)N4CCc5ccccc54)nc3)[nH]c2cc1C	0.8	-84	0.7	16	27	85*
CSc1ccccc1NC(=O)c1cc(-c2cccs2)on1	0.9	5	2.7*	8	-165	-4
O=C1NC(=S)SC1=C1CCCC1	0.7	8	0.3	29	74*	-6
COCCn1c(C)cc(C(=O)CSc2nnc3ccccn23)c1C	0.3	nt	1	71*	3	nt
CC(=O)c1ccc(OCCCC(=O)OCC(=O)N2CCN(c3ccccc3)CC2)cc1	0.9	-7	0.8	14	16	7
Cc1c(C(=O)O)sc2nc3n(c(=O)c12)CCCCC3	0.9	-1	1.1	8	-7	-1
CC(C)(C)NC(=O)COC(=O)c1cncc(Br)c1	0.9	nt	1	6	-5	nt
O=C(Nc1ccccc1C(=O)N1CCCCC1)C1CCCCC1	0.9	nt	0.4	6	56*	nt
CC1=C(C(=O)Nc2ccccc2)C(c2sccc2C)n2nnnc2N1 (stereo unspecified)	0.8	-4	1	21	2	6
Cc1cc(C)cc(OCC(=O)Nc2nonc2NC(=O)COc2cc(C)cc(C)c2)c1	0.6	-6	0.4	42	64*	8
Cc1nc(SCC(=O)NCCc2ccccc2)n[nH]1	0.6	20	1	38	3	-20
Cc1cc(C)c2c(CN3CCN(C/C=C/c4ccccc4)CC3)cc(=O)oc2c1	0.5	6	0.3	51*	69*	-6
Cc1csc(C2=C(O)CN(c3ccc4c(c3)OCCOCCOCCOCCO4)C2=N)n1	1	-10	1	3	3	13
O=S(=O)(c1ccccc1)c1nc(-c2ccccc2)oc1N1CCCCC1	0.8	18	1.2	20	-22	-14
SMILES	CYP2C19 activ	sEH activator	CYP2C9 act	CYP2C19 inh	CYP2C9 inhib	sEH inh
COCCn1c(=O)c2cc3c(=O)n(CCOC)c(=O)c3cc2c1=O	0.7	0	0.7	27	35	-2
COC(=O)c1ccc(O)c(Sc2cc(C(=O)OC)ccc2O)c1	0.1	1	0	88*	100*	2
CCOc1ccc(Oc2ccc(-c3nnc(-c4ccccc4)o3)cc2[N+](=O)[O-])cc1	0.9	nt	0.9	12	13	nt
N#CCCN1CCN(C(=S)c2ccc(-c3cc(Cl)ccc3Cl)o2)CC1	0.7	2	2.7*	30	-174	-2
CCCCOc1ccccc1C1NC(=O)NC(C)=C1C(=O)OCCOCC (stereo unspecified)	0.3	5	0.3	70*	75*	-8
CCOC(=O)c1c(NC(=O)c2cccs2)sc(C)c1CC	0.6	nt	1	44	4	nt
CCc1ccc(C2=NN(S(C)(=O)=O)C(c3cccs3)C2)cc1 (stereo unspecified)	0.4	2	0.6	56*	41	0
O=C(Nc1ccc2c(c1)nc1n2CCOC1)c1ccccc1	1	nt	1	-1	0	nt
CN(Cc1ccccc1)C(=O)CSc1nc2ccccc2c(=O)n1Cc1ccco1	0	nt	0	97*	100*	nt
COc1ccc(S(=O)(=O)N2CCCC(C(=O)NCc3ccccn3)C2)cc1 (stereo unspecified)	0.9	-1	2.4*	15	-138	-1
CCCCC(=O)NC1(C(F)(F)F)C(=O)N(CC(C)C)C2=C1C(=O)CC(C)(C)C2 (stereo unspecified)	0.9	-5	0.8	9	24	7
CCCC(=O)N1CCN(c2ccc(NC(=S)NC(=O)CC)cc2)CC1	0.5	-3	0.6	51*	36	5
CS(=O)(=O)N1CCc2cc(S(=O)(=O)Nc3ccc4c(c3)OCCO4)ccc21	0	1	0.5	99*	47	2
CCCCC1(C)Cc2ccccc2C(=S)N1 (stereo unspecified)	0.7	-11	0.9	30	7	14
Cc1ccc(S(=O)(=O)Nc2nc3ccccc3nc2NCc2ccco2)cc1C	0.7	7	0	27	100*	-5
CCOCCCNC(=O)C(c1ccc(C)cc1)N(Cc1ccc2c(c1)OCO2)C(=O)c1cnccn1 (stereo unspecified)	0.8	1	1	17	1	-1
Cc1ccccc1CSc1nnc(-c2cccs2)n1Cc1ccco1	0.4	-1	0.6	62*	39	1
CC(Sc1ccccc1)C(=O)Nc1ccc(N2CCOCC2)cc1 (stereo unspecified)	0.9	-4	0.7	12	27	5
COC(=O)c1cc2ccsc2n1Cc1nc(-c2cccc(Cl)c2)oc1C	0.5	15	0	52*	99*	-17
CCOc1ccc(N2C(=O)CC(N3CCN(C(=O)c4ccco4)CC3)C2=O)cc1 (stereo unspecified)	0.9	3	0.9	9	8	-2
CCOc1ccc(Br)cc1S(=O)(=O)N1CC(C)OC(C)C1 (stereo unspecified)	0.1	2	1	88*	-3	2
Cc1ccc(C2=N/C(=C\c3cccs3)C(=O)N2Nc2ccccc2)cc1	1.1	-3	0.8	-12	16	3
CCOC(=O)C1=C(CSc2nc(-c3ccccc3)ccc2C#N)OC(N)=C(C#N)C1c1cccnc1 (stereo unspecified)	0.1	10	0.1	92*	94*	-13
CCOc1ccccc1NC(=O)C1CC2CCCC(C1)C2=O (stereo unspecified)	0.8	3	1.9	16	-93	-1
CCOC(=O)CNC(=O)CSc1nc(NCc2ccccc2)nc(N(C)C)n1	0.5	-5	0.6	53*	41	8
COc1ccc(/C=C/C(=O)NCC(=O)N/N=C/c2cc(Br)ccc2OCc2ccccc2)cc1	1.1	2	0.2	-15	77*	-2
